Experimental data reported in PubChem BioAssay AID1159580 (chemical genetic matrix, 2015).
Among all 5,500 compounds or so, about 2,000 (36%) were called active. Not shown: some 18% with an inconclusive outcome. Rule as the data show it: active = normalized growth mostly below about 0.91 (no sharp cut-off); inconclusive = no clear call, values can overlap the other calls; inactive = mostly above about 0.92. This is one part of the list.

Test: chemical genetic growth profiling, strain panel (AID 1159580);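 also: tested at 20 µM; growth read once vehicle control cultures reached saturation at 30 °C; 1 = growth at the plate median or of vehicle wells; lower values mean less growth of the strain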
Conditions: S. cerevisiae deletion strains, growth OD

Measured: normalized growth

NC1(C(=O)O)CCc2cc(C(=O)O)ccc21 (stereo not drawn)
inactive: locus YAL040C, strain CLN3, active compounds read low 0.959 | locus YER002W, strain NOP16, active compounds read low 0.997 | locus YGR078C, strain PAC10, active compounds read low 1.01 | locus YNL128W, strain TEP1, active compounds read low 0.997 | locus YNL175C, strain NOP13, active compounds read low 0.988 | locus YNL197C, strain WHI3, active compounds read low 0.998 | locus YNL224C, strain SQS1, active compounds read low 1.01 | locus YOR083W, strain WHI5 (second series), active compounds read low 0.993
